Data as given in PubChem BioAssay AID1159580 (chemical genetic matrix, 2015).
Where “and” joins values, the source holds several entries; their conditions need not be identical. Equal entries are not always repeated. In all, about 5,500 compounds went through this assay and about 2,000 (36%) were called active. Another 18% or so got no clear call; they are omitted. Cut-off read from the data, not from the text of the source: active = normalized growth mostly below about 0.91 (no sharp cut-off); inconclusive = no clear call, values can overlap the other calls; inactive = mostly above about 0.92. This is one part of the list.

Assay: chemical genetic growth profiling, strain panel (AID 1159580);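 note: tested at 20 µM; growth read once vehicle control cultures reached saturation at 30 °C; 1 = growth at the plate median or of vehicle wells; lower values mean less growth of the strain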
Details: S. cerevisiae deletion strains, growth OD

Measured: normalized growth

COC1=CC23CCCN2CCc2cc4c(cc2C3C1O)OCO4 (stereo not drawn)
inactive: locus YAL013W, strain DEP1, active compounds read low 1.01 | locus YAL021C, strain ccr4, active compounds read low 1.02 | locus YAL026C, strain drs2, active compounds read low 1.03 | locus YAL030W, strain snc1, active compounds read low 1.02 | locus YBL061C, strain skt5, active compounds read low 1.03 | locus YBR009C, strain hhf1, active compounds read low 1.04 | locus YBR021W, strain FUR4, active compounds read low 1.01 | locus YBR023C, strain chs3, active compounds read low 1.05 | locus YBR171W, strain sec66, active compounds read low 1.06 | locus YBR229C, strain ROT2, active compounds read low 1.01 | locus YBR231C, strain swc5, active compounds read low 1.02 | locus YBR279W, strain paf1, active compounds read low 1.03 | locus YCL011C, strain gbp2, active compounds read low 1.02 | locus YCL016C, strain dcc1, active compounds read low 1.03 | locus YCL029C, strain bik1, active compounds read low 1.01 | locus YCL061C, strain MRC1, active compounds read low 1.03 | locus YCL069W, strain vba3, active compounds read low 1.02 | locus YCR088W, strain abp1, active compounds read low 1.03 | locus YDL005C, strain med2, active compounds read low 1.02 | locus YDL035C, strain GPR1, active compounds read low 0.995 | locus YDL040C, strain nat1, active compounds read low 1.02 | locus YDL074C, strain BRE1, active compounds read low 1.04 | locus YDL101C, strain DUN1, active compounds read low 1 | locus YDL185W, strain tfp1, active compounds read low 1.01 | locus YDL192W, strain arf1, active compounds read low 1 | locus YDR001C, strain nth1, active compounds read low 1.02 | locus YDR069C, strain doa4, active compounds read low 1.04 | locus YDR101C, strain arx1, active compounds read low 1.01 | locus YDR137W, strain rgp1, active compounds read low 1.05 | locus YDR150W, strain NUM1, active compounds read low 1.01 | locus YDR159W, strain sac3, active compounds read low 1.04 | locus YDR162C, strain NBP2, active compounds read low 1.01 | locus YDR195W, strain ref2 1.01 | locus YDR297W, strain sur2, active compounds read low 1.02 | locus YDR318W, strain mcm21, active compounds read low 0.987 | locus YDR334W, strain swr1, active compounds read low 1.03 | locus YDR335W, strain msn5, active compounds read low 1.03 | locus YDR388W, active compounds read low 1.01 | locus YDR392W, strain spt3, active compounds read low 0.971 | locus YDR502C, strain sam2, active compounds read low 0.995 | locus YEL003W, strain gim4, active compounds read low 1.02 | locus YEL037C, strain rad23, active compounds read low 1.02 | locus YEL061C, strain CIN8 (second series), active compounds read low 1.02 | locus YEL061C, strain CIN8, active compounds read low 1.01 | locus YER015W, strain faa2, active compounds read low 1.02 | locus YER016W, strain bim1, active compounds read low 1.02 | locus YER110C, active compounds read low 1.01 | locus YER111C, strain swi4, active compounds read low 1.03 | locus YER155C, strain BEM2 (second series), active compounds read low 1.04 | locus YER155C, strain BEM2, active compounds read low 1 | locus YER167W, strain BCK2, active compounds read low 1 | locus YFR010W, strain ubp6, active compounds read low 1.03 | locus YGL078C, strain dbp3, active compounds read low 0.997 | locus YGL086W, strain mad1, active compounds read low 1.03 | locus YGL167C, strain pmr1, active compounds read low 1.03 | locus YGL173C, strain kem1, active compounds read low 1.04 | locus YGL227W, strain vid30, active compounds read low 1.02 | locus YGL240W, strain doc1, active compounds read low 1.04 | locus YGL248W, strain PDE1, active compounds read low 0.988 | locus YGL253W, strain hxk2, active compounds read low 1.03 | locus YGR078C, strain PAC10, active compounds read low 1 | locus YGR135W, strain pre9, active compounds read low 0.986 | locus YGR229C, strain SMI1, active compounds read low 1 | locus YGR252W, strain gcn5, active compounds read low 0.952 | locus YHR013C, strain ard1, active compounds read low 1.04 | locus YHR027C, strain rpn1, active compounds read low 1.06 | locus YHR030C, strain SLT2, active compounds read low 1.01 and 0.963 | locus YHR079C, strain IRE1 (second series), active compounds read low 1.01 | locus YHR079C, strain IRE1, active compounds read low 0.967 | locus YHR094C, strain hxt1, active compounds read low 1.01 | locus YHR129C, strain ARP1, active compounds read low 1.01 | locus YHR142W, strain chs7, active compounds read low 1.05 | locus YHR200W, strain rpn10, active compounds read low 1.01 | locus YIL066C, strain RNR3, active compounds read low 1.01 | locus YIL073C, strain SPO22, active compounds read low 1.04 | locus YIL125W, strain kgd1, active compounds read low 1.01 | locus YIR030C, strain dcg1, active compounds read low 1.01 | locus YJL092W, strain hpr5, active compounds read low 1.02 | locus YJL095W, strain BCK1 (second series), active compounds read low 1.02 | locus YJL095W, strain BCK1, active compounds read low 0.983 and 0.975 | locus YJL115W, strain asf1, active compounds read low 1.01 | locus YJL129C, strain trk1, active compounds read low 1.03 | locus YJL134W, strain LCB3, active compounds read low 1.01 | locus YJL154C, strain vps35, active compounds read low 1.02 | locus YJL164C, strain tpk1, active compounds read low 1.03 | locus YJL166W, strain qcr8, active compounds read low 1.03 | locus YJL168C, strain set2, active compounds read low 1 | locus YJL187C, strain SWE1 (second series), active compounds read low 1
